From PubChem BioAssay AID493170 (National Center for Advancing Translational Sciences (NCATS), 2011)
Results filed as inconclusive are left out. Calls of active or inactive are those of the source. Calls come from the whole dose curve; as a rule, active = well fitted inhibition curve with a large enough effect; inconclusive = small, poorly fitted or top-dose-only effect, or effect the other way; inactive = flat fitted curve, though single readings scatter.

Target: Ubiquitin carboxyl-terminal hydrolase 2 (Homo sapiens) (UniProt O75604)
Sequence (O75604 whole entry, looked up): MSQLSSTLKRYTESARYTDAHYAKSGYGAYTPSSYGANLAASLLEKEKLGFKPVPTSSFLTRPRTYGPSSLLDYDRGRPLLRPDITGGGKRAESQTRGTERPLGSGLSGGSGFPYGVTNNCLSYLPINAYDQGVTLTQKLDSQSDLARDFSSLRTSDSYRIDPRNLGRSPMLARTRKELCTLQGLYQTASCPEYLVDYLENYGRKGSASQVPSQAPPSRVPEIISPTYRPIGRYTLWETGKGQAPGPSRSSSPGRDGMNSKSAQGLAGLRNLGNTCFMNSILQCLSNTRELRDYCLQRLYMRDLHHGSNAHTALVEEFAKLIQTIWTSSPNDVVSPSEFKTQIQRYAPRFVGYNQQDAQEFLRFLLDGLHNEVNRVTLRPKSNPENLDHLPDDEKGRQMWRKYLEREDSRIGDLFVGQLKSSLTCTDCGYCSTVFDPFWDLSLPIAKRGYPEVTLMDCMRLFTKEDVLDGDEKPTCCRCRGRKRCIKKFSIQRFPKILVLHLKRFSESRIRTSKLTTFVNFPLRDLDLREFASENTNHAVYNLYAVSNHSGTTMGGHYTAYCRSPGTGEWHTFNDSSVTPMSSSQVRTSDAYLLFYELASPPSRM
Assay: Ub-rhodamine 110 based assay for inhibitors Ubiquitin-specific Protease USP2a; note: nearly all actives have a fitted effect of over 50% in size
Settings: USP2a Ub-rhodamine110 cleavage, fluorescence; series mostly up to 38.3 µM; activity change, negative = inhibition: at the top concentration
Summary of the method: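 Kinetic fluorescence (485/531 nm) read each minute over 7 min after adding Ub-Rhod110 (150 nM final) to USP2a (5 nM final). The enzyme had 30 min RT exposure to compounds beforehand in Tris pH 8.0 buffer with CaCl2, CHAPS and beta-ME.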
% is set by controls: 0 for no effect and ±100 for the full control effect; potency is the fitted concentration of half-maximal effect.

| SMILES | activity change, negative = inhibition | Potency |
| --- | --- | --- |
| CC1=CC(C)(C)N(C(=O)c2ccccc2)c2ccccc21 | -14.4% (inactive) |  |
| O=C(CSc1nc(N2CCCCC2)nc(N2CCCCC2)n1)N1CCN(c2ccccc2)CC1 | -4.93% (inactive) |  |
| Cc1ccc(C(=O)NCCNS(=O)(=O)c2ccccc2)cc1 | -7.92% (inactive) |  |
| CCOC(=O)C1CCN(C(=O)COC(=O)c2c(C)c(CC)nc3ccccc23)CC1 | -0.892% (inactive) |  |
| CCC(C)NC(=O)C1CN(S(=O)(=O)c2ccccc2)CCN1S(=O)(=O)c1ccccc1 (stereo not drawn) | -7.74% (inactive) |  |
| CN=c1scc(-c2ccccc2F)n1/N=C/c1ccc(O)c(O)c1O |  | 7.08 µM (active) |
| CCCCCCCCCCOC(=O)Cn1c(COc2ccc(OC)cc2)[n+](C)c2ccccc21 | -10.1% (inactive) |  |
| O=C(Nc1nnc(SCCC2OCCO2)s1)C1CC(=O)N(c2ccc(F)cc2)C1 (stereo not drawn) |  | 7.94 µM (active) |
| CCCCCCCCCCOC(=O)Cn1c(COc2cccc(C)c2)[n+](C)c2ccccc21 | -8.36% (inactive) |  |
| O=C(C1CCCN(S(=O)(=O)c2cccc3cccnc23)C1)N1CCN(c2ccccc2F)CC1 (stereo not drawn) | -17.7% (inactive) |  |
| O=C(CSc1nccc(=O)[nH]1)N1N=C2/C(=C/c3ccco3)CCCC2C1c1ccco1 (stereo not drawn) |  | 10 µM (active) |
| COc1ccc(C2CC(=O)N3CN(c4ccccc4F)CSC3=C2C#N)cc1OC (stereo not drawn) | -18.7% (inactive) |  |
| CCOC(=O)c1sc(NC(=O)Nc2ccccc2)cc1C | -16.1% (inactive) |  |
| CC(=O)Nc1ccc(Nc2cc(C)nc(Nc3ccc(NC(C)=O)cc3)n2)cc1 | -6.62% (inactive) |  |
| C=CCn1c(O)c(C(CC)=NCCN2CCOCC2)c(=O)[nH]c1=O | -2.11% (inactive) |  |
| Cc1cccc(Nc2nc(NCc3ccco3)c3ccccc3n2)c1 | -11.2% (inactive) |  |
| CCOC(=O)c1[nH]c2ccc(OC)cc2c1NC(=O)CCN1CCCC(C)C1 (stereo not drawn) | -9.84% (inactive) |  |
| O=C1S/C(=C\C=C\c2ccco2)C(=O)N1c1ccc(O)cc1 |  | 8.91 µM (active) |
| CNC(=O)NC(=O)CSc1ccc(NC(C)=O)cc1 | -6.69% (inactive) |  |
| O=C(Nc1ccccc1)Nc1snnc1C(=O)Nc1cccc(O)c1 |  | 10 µM (active) |
| CCOc1ccc2[nH]c(=O)c(CN(Cc3cccs3)Cc3nnnn3C(C)(C)CC)cc2c1 | -23% (inactive) |  |
| COC(=O)N/N=C\c1cc(Br)ccc1OCc1ccccc1 | -10.6% (inactive) |  |
| CCn1c(COc2ccc(C)cc2)nnc1SCC(=O)Nc1ccc2c(c1)OCCO2 | -6.14% (inactive) |  |
